# Calls of active or inactive are those of the source. The rule behind the calls is not given here.
# Assay: C difficile toxins, biochemical counterscreen, UDPG substrate absence, confirmatory dose response (AID 720650)
# Details: series mostly up to 19.5 µM; activity change, negative = inhibition: at the top concentration
SMILES,"activity change, negative = inhibition",AC50
CC(OC(=O)c1cccnc1Cl)C(=O)NC1CCCCC1 (stereo not given),9.9% (inactive),–
Oc1ccc(CCNc2ncnc3ccc(Cl)cc23)cc1,–,19.5 µM (active)
CCC(=O)Nc1ccc2c(c1)OC[C@H](C)N(C(=O)NC(C)C)C[C@@H](C)[C@@H](OC)CN(C)C2=O,-2.17% (inactive),–
COc1ccc(C(=O)Nc2cc(Cl)ccc2C(=O)O)cc1,–,10.4 µM (active)
CCOc1cc(/C=N/n2cnnc2)ccc1O,-19.8% (inactive),–

# — PubChem BioAssay AID720650 (Broad Institute, 2013)
